Out of some 2,300 compounds screened, about 900 (39%) were called active.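 Rule for the calls: active = mean duplicate percent inhibition, scaled so buffer wells are 0 and the reference blocker 100, over three buffer SD above buffer mean; inactive = the rest.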 Only a sample is shown.

For this experiment, the target named is Anoctamin-1 (Mus musculus) (UniProt Q8BHY3). As to the kind of experiment: TMEM16A chloride channel inhibitors, confirmation, cell-based, re-confirmation (AID 652189). Particulars: HEK293 TMEM16A/YFP-H148Q, iodide quench fluorescence, at 10 µM, ionomycin added to raise cell calcium; stronger effect = higher value.
Sequence of Anoctamin-1 (Mus musculus) (Q8BHY3 whole entry, looked up): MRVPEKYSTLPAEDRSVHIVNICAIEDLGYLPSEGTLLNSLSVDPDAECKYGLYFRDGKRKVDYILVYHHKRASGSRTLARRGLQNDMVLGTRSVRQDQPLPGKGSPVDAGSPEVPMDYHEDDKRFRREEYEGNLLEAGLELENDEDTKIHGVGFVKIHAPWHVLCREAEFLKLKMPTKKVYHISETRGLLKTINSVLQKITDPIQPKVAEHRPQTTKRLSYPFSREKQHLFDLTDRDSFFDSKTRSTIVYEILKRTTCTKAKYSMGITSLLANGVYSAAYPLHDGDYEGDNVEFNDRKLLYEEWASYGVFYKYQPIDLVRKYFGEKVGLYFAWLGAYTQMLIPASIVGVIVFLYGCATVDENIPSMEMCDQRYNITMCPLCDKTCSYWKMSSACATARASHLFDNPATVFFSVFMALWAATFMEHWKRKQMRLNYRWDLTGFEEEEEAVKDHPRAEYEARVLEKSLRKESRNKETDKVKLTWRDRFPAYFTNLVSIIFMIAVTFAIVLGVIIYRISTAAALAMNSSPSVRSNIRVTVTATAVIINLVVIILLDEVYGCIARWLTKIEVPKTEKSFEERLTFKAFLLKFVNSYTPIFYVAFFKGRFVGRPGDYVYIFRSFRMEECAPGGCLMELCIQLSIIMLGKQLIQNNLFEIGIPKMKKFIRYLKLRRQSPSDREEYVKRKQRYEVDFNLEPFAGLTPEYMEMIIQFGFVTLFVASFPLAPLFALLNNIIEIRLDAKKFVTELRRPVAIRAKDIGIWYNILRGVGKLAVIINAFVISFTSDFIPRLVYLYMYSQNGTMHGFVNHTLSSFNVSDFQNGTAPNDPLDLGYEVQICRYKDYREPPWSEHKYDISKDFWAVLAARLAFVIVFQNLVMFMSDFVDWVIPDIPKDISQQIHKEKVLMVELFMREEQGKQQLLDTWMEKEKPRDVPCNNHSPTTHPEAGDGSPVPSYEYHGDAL
A word on the inhibition: it is how much of the control response was suppressed. As to `CCCCCn1c(=O)c(C(=O)NCc2ccccn2)c(O)c2ccccc21`, the inhibition was 23% (active).

For the compound `CCN(CC)C(=O)c1ccc(NC(=O)c2cc(-n3cnnc3)ccc2Cl)cc1`, the inhibition entry was “inactive”.

Turning to `CCOc1cccc(=NC2CCCCC2)c2c(C)[nH]c(C)c12`, the inhibition entry was “inactive”.

Values taken from PubChem BioAssay AID652189 (Johns Hopkins Ion Channel Center, 2013).
